For 11 compounds, cell viability results are on record in the supplement of paper PMC3898565.

± gives the uncertainty stated by the source.
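Also: viable cell number estimated from Alamar Blue fluorescence read at 560/90, part of a single-dose primary screen of an FDA-approved drug library.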

In the test the test system is U87. The test can be described thus: cell viability relative to vehicle control; higher = less growth inhibition (less active). The following applies: 10 µM; 72 h.
Broadly, the cell viability is a read-out of living cells in per cent, often relative to untreated cells. For the compound `Cc1cccc(C)c1NC(=O)C1CCCCN1C` (stereo unspecified), the cell viability came to 106 ± 0.63%. Then `COCCCOc1ccnc(C[S+]([O-])c2nc3ccccc3[nH]2)c1C` (stereo unspecified), with 108.6 ± 0.87%.

Take `CC(C)NCC(O)c1ccc(NS(C)(=O)=O)cc1` (stereo unspecified) [Sotalol]: the cell viability turned out to be 101.7 ± 0.99%. As for `CC(C)(O)c1ccccc1CC[C@@H](SCC1(CC(=O)O)CC1)c1cccc(/C=C/c2ccc3ccc(Cl)cc3n2)c1`, the cell viability was found to be 101.8 ± 0.94%. For the compound `CN(CCCN1c2ccccc2CCc2ccccc21)CC(=O)c1ccc(Cl)cc1`, the cell viability was found to be 107 ± 2.2%. The figure for `COc1ccccc1N1CCN(CCCNc2cc(=O)n(C)c(=O)n2C)CC1` is 109 ± 1.7%; for `CN1[C@@H](CC(=O)c2ccccc2)CCC[C@H]1C[C@H](O)c1ccccc1` it is 98.58 ± 0.82%; for `NC(=O)N1c2ccccc2CC(=O)c2ccccc21` [Trileptal] it is 102 ± 2.4%. The figure for `CC(C)OC(=O)CCC/C=C\C[C@@H]1[C@@H](CC[C@@H](O)CCc2ccccc2)[C@H](O)C[C@@H]1O` is 106 ± 4.2%. Then `CN1C(=O)CC[C@H]1c1cccnc1` [(-)-Cotinine], with 94.6 ± 10%; and `CN1CCN(C2=Nc3cc(F)ccc3Cc3ccccc32)CC1` [Fluperlapine], with 106 ± 3.3%.
